Pf Dd2 inh – qHTS Primary assay for Inhibitors of Plasmodium falciparum Dd2 growth in vitro; 120,000 compounds, 4.3% hits; Potency, µM (highest dose often 28.9 µM), hits mostly inhibitors; P. falciparum Dd2 growth, SYBR Green, 72 h; active = well fitted inhibition curve with a large enough effect; note: nearly all actives have a fitted effect of over 65% in size
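Readout: SYBR Green fluorescence, 485 nm excitation, 535 nm emission, after ~16 h lysis at 37C. Before that, Dd2-infected red cells (2.5% hematocrit) grew 72 h with compound, 29 uM top final concentration.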
Numbers stand for hits; – = inactive; [ ] = dose if it differs, or a comment. The full list was thinned out, with hits kept by preference.

SMILES	Pf Dd2 inh
CC(C)C(=O)N1C[C@@H]2CCCN3CCC[C@@H]([C@H]23)[C@H]1CCCC(=O)NCC1CC1	–
CNc1cccnc1OC1CCN(C(=O)NCCOC)C1 (configuration not stated)	–
CNCc1ccncc1	–
CC(C)C(=O)N1CCN(c2nc3c(s2)CC(C(=O)NCc2ccco2)CC3)CC1 (configuration not stated)	13µM
O=C(NCC1(COc2cccnc2)C[C@@H](O)[C@@H](O)C1)Nc1cccnc1 (some centres not stated)	–
N#Cc1cccc(C(=O)N2CCCC(n3cc(-c4nc(C5CC5)no4)nn3)C2)c1 (configuration not stated)	–
Cc1cccc(NC(=O)c2cc3n(n2)CC(c2ccc(Cl)cc2)OC3)c1C (configuration not stated)	–
Cc1cccc(CSc2nc3cccnc3n2Cc2ccc(C(=O)NCc3cccs3)cc2)c1	–
CCn1ccc2sc(C)c(C(=O)NCc3cccc(Cl)c3)c2c1=O	–
N#Cc1c(C(F)(F)F)cc(-c2ccc(F)cc2)nc1SCC(=O)Nc1ccccc1	–
O=C(NCCc1cccs1)c1ccc(Cn2c(SCc3ccccc3)nc3cccnc32)cc1	11.2µM
COCCC1(NC(=O)C(C)c2ccccc2)CCN(S(C)(=O)=O)CC1 (configuration not stated)	–
CN(C)C(=O)[C@H]1CN2CCC1C[C@@H]2Cn1cc(CCO)nn1 (some centres not stated)	–
CN1C(=O)C2(CCN(C(=O)CCCS(N)(=O)=O)CC2)c2ccccc21	–
CCCCCCOc1ccc(C2C(=O)N(C3CCCCC3)CC(=O)N2CCCC)cc1 (configuration not stated)	8.91µM
CCCc1noc(-c2cn(C3CCN(C(=O)c4cccc(N(C)C)c4)CC3)nn2)n1	3.5µM
CCNC(=O)N[C@H]1CO[C@H]2[C@@H]1OC[C@@H]2n1nnnc1Oc1ccccc1	–
Cc1ccc(NC(=O)N2CCCC(Cn3cnc4cccnc43)C2)cc1F (configuration not stated)	–
O=C(CSc1nc2c(oc3ccccc32)c(=O)n1-c1ccccc1F)Nc1ccccc1	–
CCNc1ncc(-c2nc3cc(S(=O)(=O)NC(C)C)ccc3n2C(C)C)cn1	–
COc1cc(NC(=O)CSc2ncccc2C(=O)OC(C)C)cc(OC)c1	–
O=C(Cc1ccc(Cl)cc1)NCc1nnc2c(-c3nc(C4CC4)no3)cccn12	–
CCCCN(CCCC)CCNC(=O)CN1C(=O)CSc2ccc(S(=O)(=O)N3CCCCC3)cc21	–
O=C(CC1N=C2c3ccccc3N=C(SCC(=O)Nc3cccc(C(F)(F)F)c3)N2C1=O)NCc1cccs1 (configuration not stated)	13µM
COc1ccc(S(=O)(=O)N2CC[C@H]3NC(=O)N(c4ccc(C(C)C)cc4)C(=O)[C@H]32)cc1	–
SMILES	Pf Dd2 inh
Cc1ccc(C)c(NC(=O)N2CCCC2c2nncn2-c2ccccc2)c1 (configuration not stated)	–
CCNC(=O)[C@@H]1C[C@H](n2cc(CN(C)C(=O)c3cccc(C)c3C)nn2)CN1	–
CCC(=O)N(C1CCOCC1)C1CCN(S(=O)(=O)c2ccc3c(c2)CCCC3)CC1	–
O=C(c1cccs1)c1cn(CCOc2ccc(F)cc2)c2ccccc12	–
O=C(c1cccs1)N1CCCC1c1nc(C2CCOCC2)no1 (configuration not stated)	–
O=C1C(OCC2CC2)C2(CCCCC2)N1C1CCN(Cc2ccncc2F)CC1 (configuration not stated)	–
COc1ccc(C(=O)N2CCC(C(=O)N3CCCCCCNC(=O)CC3)CC2)cc1	–
COc1ncccc1CN(Cc1cccnc1OC)C[C@H]1COCc2nc3ccc(C)cc3n21	4.5µM
CS(=O)(=O)Cc1ccc(-c2ccc(F)cc2C(F)(F)F)nc1	–
Cc1ccc(C(=O)CCc2nc(C3CC(=O)N(C4CCCCC4)C3)no2)cc1 (configuration not stated)	–
Cc1ccsc1C(=O)N1CCc2nnc([C@@H]3C[C@@H](O)CN3C(C)C)n2CC1	–
Cc1cn(CCn2ccnc2-c2cccc(C(C)N(C)C)c2)nn1 (configuration not stated)	–
CC(=O)N1CCCC2(C1)CN(C)c1ccc(C(=O)NC(C)C)cc12 (configuration not stated)	–
CCOc1ccc(N2CC(c3nc4ccccc4n3CC(C)C)CC2=O)cc1 (configuration not stated)	–
CCC(=O)N1CCc2cc(Br)cc(S(=O)(=O)NCCc3ccc(C)cc3)c21	–
c1ccc(CN2CC(Oc3ccc4c(c3)OCO4)C2)cc1	–
CCc1cccc(NC(=O)N2C[C@@H](F)C[C@H]2C(=O)N2CCCCC2)c1	–
COc1ccc(CNC(=O)[C@H]2CCC[C@H]2NC(=O)c2ccc(OC)nc2)cc1	–
OCc1cccc(-c2ccc3ncc(Nc4cccc(F)c4)n3n2)c1	–
CCCOc1ccc(CNC(=O)[C@@]23CCCC[C@H]2N(CCOC)C(=O)CC3)cc1	–
CCCCNC(=O)c1cc(NC(=O)CC)cc2nc(C)ccc12	–
COc1ccccc1NC(=O)c1c(NC(=O)Cc2ccccc2)sc2c1CCC(C(C)(C)C)C2 (configuration not stated)	–
COC1C(=O)N(C2CCN(Cc3ccc(F)cc3F)CC2)C12CCOCC2 (configuration not stated)	–
Cn1nc(C(=O)N2CCCC(CN3CCCC3)CC2)c2ccccc21 (configuration not stated)	3.2µM
Cc1ccc(-n2cc(CN3CCCCC3C(N)=O)c(-c3cccc(C)c3)n2)cc1 (configuration not stated)	11.2µM
SMILES	Pf Dd2 inh
Cn1c(SCc2ccc(F)cc2)nc2ccc(C(=O)NCc3cccc(Cl)c3)cc21	10µM
CC1=C[C@@H](CN2CCN(c3ccccc3)CC2)[C@H](C(C)C)C[C@H]1Cc1nnc(-c2cncn2C)o1	3.98µM
O=C(NCCc1ccccn1)c1cccnc1OC1CCNCC1	–
CC1=C[C@@H](CN2CCOCC2)[C@H](C(C)C)C[C@H]1Cc1nnc(-c2ccncc2)o1	–
CCOC(=O)C1CCN(CCC(=O)Nc2ccc(OC)cc2)CC1	–
Cc1cc(C)nc(SCc2ccc(C(=O)N3CC[C@@](C)(O)[C@@H](O)C3)o2)n1	–
COc1cc(-c2cc(C)c3c(OC)ccc(OC)c3n2)cc2c1OCCNC2	11µM
CNC(=O)[C@@H]1C[C@H](n2cc(C(C)(C)NC(=O)c3cc(F)ccc3C)nn2)CN1	–
COc1ccc(NC(=O)CN2C(=O)NC(c3ccccc3Cl)C3=C2COC3=O)cc1 (configuration not stated)	–
N[C@H]1CN(C(=O)c2ccc(Cn3cnnn3)cc2)C[C@@H]1C1CC1	–
Cc1ccc(C)c(NC(=O)CN2C(=O)C3(SCC(=O)N3c3ccc(C)c(C)c3)c3ccccc32)c1 (configuration not stated)	11µM
CN(C)C(=O)N1CCn2nc(CNC(=O)c3cccc(-n4cnnc4)c3)cc2C1	–
CN(C)CCN(C)[C@@H]1[C@H](O)[C@H](CO)O[C@@H]1CNCc1cccc(Cl)c1	–
COc1ccc(-n2nc(C3CCN(Cc4cccc5ccccc45)CC3)[nH]c2=O)cc1	–
